One assay deals with TSPAN8. Description: pooled miR-30 sensor sort-seq; sequence = guide strand. The conditions noted are these: shRNA.
TATGAAAAACAACAGAAGCATG gave a sensor-assay potency score (higher = more potent) of -1.79.

TTAGATTTGAAAACAGCTCCTA: the sensor-assay potency score (higher = more potent) is 0.475.

As for TAGATTTGAAAACAGCTCCTAG, the sensor-assay potency score (higher = more potent) was -0.482.

Sequence TATGTCTAGAAGATATCTGTGG registered a sensor-assay potency score (higher = more potent) of -0.374.

Regarding TAGGATACCTGTCGCCACCTGC, the sensor-assay potency score (higher = more potent) was -0.685.

TTGCTTGAGAGTCATTGCTTAC came in with a sensor-assay potency score (higher = more potent) of -1.33.

AACAACAGAAGCATGCAGCGAC displayed a sensor-assay potency score (higher = more potent) of -0.179.

On to TTGAGAGTCATTGCTTACTCGT, for which the sensor-assay potency score (higher = more potent) was -0.804.

In turn, TTGTTTTCCATTATAGCTTTGG gave a sensor-assay potency score (higher = more potent) of -0.474.

Sequence TTTGAAAACAGCTCCTAGGATA registered a sensor-assay potency score (higher = more potent) of -0.99.

Regarding TATAGCACCGCAGCATCCCAGG, the sensor-assay potency score (higher = more potent) is -1.12.

Another assay deals with TSPY2. Described as above. The conditions noted are these: shRNA.
In the case of TCCTGCACAGCCTCCATCCTGA, the sensor-assay potency score (higher = more potent) is -1.01.

As to TCTTGCAGAGATGAACACGATG, the sensor-assay potency score (higher = more potent) was -0.976.

The sequence ATGAACACGATGCTTCTCTTCT displayed a sensor-assay potency score (higher = more potent) of -0.856.

Another assay has as its target TSPYL2. The description is as above. Conditions: shRNA.
TTGTGGTCAGGATTCTCGCTGT: the sensor-assay potency score (higher = more potent) is -0.451.

Sequence ATAGATGTCCTCATCTTGCTGG registered a sensor-assay potency score (higher = more potent) of 0.469.

Regarding ATTGTCTTCAGGATTCTCGTTG, the sensor-assay potency score (higher = more potent) was -0.109.

Sequence TCTCTGTCGTCATCATCGCTGC registered a sensor-assay potency score (higher = more potent) of -0.7.

TTCATTGTCACTGTCGCTGCTG: the sensor-assay potency score (higher = more potent) amounted to 0.841.

Sequence TTGATCAAAATTGAAATTCTGG gave a sensor-assay potency score (higher = more potent) of 0.568.

These data come from the OligoGym collection.
Note: reference of the scale not given here.
